Test results from PubChem BioAssay AID652067 (The Scripps Research Institute Molecular Screening Center, 2013).
Among all 370,000 compounds or so, about 5,400 (1.5%) were called active.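 How the source made its calls: active means activation above the mean of all tested compounds plus 3 SD (cut at about 5.5% in these data); inactive means the rest.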 The sample as a whole holds a higher share of actives than the screen did.

system: DAF-12 nuclear receptor (Haemonchus contortus); assay: hcDAF-12 driven luciferase reporter activation – cell-based, luminescence, HEK293, lit1-tk-luc reporter, primary screen (AID 652067); conditions: HEK293 hcDAF-12 lit1-tk-luc reporter, at 6.8 µM, stronger effect = higher value, 0% DMSO, 100% Δ7-dafachronic acid;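 further: 100% = response to 3 µM Δ7-dafachronic acid high control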

Structure (SMILES) | activation
O=C1CC[C@@]23CCCN2C(=O)CCC[C@H]3[C@H]1Cc1ccccc1 | -0.12% (inactive)
O=C(Nc1ccccc1)N(Cc1cccnc1)Cc1ccco1 | -0.9% (inactive)
Fc1ccc2nc(Nc3nc4c(s3)CCCC4)sc2c1 | 10% (active)
O=c1c2ccccc2nc2n1C(CSc1ccc(Cl)cc1)CN2 (stereo not drawn) | 2.36% (inactive)
N#CCC[C@H]1CC[C@]2(CCCN(Cc3ccc(Cl)cc3)C2)O1 | -0.47% (inactive)
CC(=O)Nc1ccc(NC(=O)COc2ccccc2C(=O)Nc2cccc(Cl)c2Cl)cc1 | 5.68% (active)
COC(=O)[C@H](C(C)C)N(CCCc1cn(Cc2ccccc2)nn1)S(=O)(=O)c1ccc(F)cc1Br | -4.11% (inactive)
CC(C)CNc1cccc2c1S(=O)(=O)N(Cc1cn(Cc3ccc(Cl)cc3)nn1)Cc1ccccc1O2 | -0.84% (inactive)
CCOCc1nnc(NC(=O)CCC2CCCCC2)s1 | -1.11% (inactive)
NS(=O)(=O)c1cc(C(=O)NCCOc2ccccc2)c(Cl)cc1Cl | -2.95% (inactive)
Cc1noc(C)c1NC(=O)Nc1ccc2c(c1)C(=O)N([C@H](C)CO)C[C@H](C)[C@H](CN(C)Cc1ccncc1)OCCCC[C@@H](C)O2 | -0.42% (inactive)
O=C(Nc1ccc2c(c1)CCC2)c1ccc(Br)s1 | 9.52% (active)
O=[N+]([O-])c1ccc(N/N=C2/CCCCC2c2ccccn2)c([N+](=O)[O-])c1 (stereo not drawn) | 0.53% (inactive)
CCn1c(NC(=O)c2nn(C)cc2Br)nc2ccccc21 | -2.93% (inactive)
O=C(Nc1ncccc1O)c1ccc(S(=O)(=O)N2CCCC2)cc1 | 1.37% (inactive)
CSCC[C@H](NC(=O)OC(C)(C)C)C(=O)N/N=C/c1cc2ccc(C)cc2nc1Cl | -0.35% (inactive)
C=CCC[C@@H](Cc1ccc(F)cc1)C(=O)OC[C@H](Cc1c[nH]c2ccccc12)NC(=O)[C@@H](CC=C)CC(=O)N(CCO)Cc1ccccc1 | -2.25% (inactive)
O=c1c2cc([N+](=O)[O-])ccc2nc2n1CCC2 | -0.38% (inactive)
COC(=O)[C@]12C[C@H](CC(=O)NCc3ccc(C)o3)C(=O)N(CCC3=CCCCC3)C1=C[C@H](C(C)(C)C)O[C@@H]2C | 0.28% (inactive)
Cc1nc2c(OCc3ccc(Cl)cc3Cl)cccn2c1N(C)CC1CC1 | -1.39% (inactive)
CN(Cc1ccccc1)C(=O)COC(=O)/C=C/c1ccc2c(c1)OCO2 | -1.03% (inactive)
CN1CCOC1c1ccc(C2OCCN2C)cc1 (stereo not drawn) | -0.23% (inactive)

Structure (SMILES) | activation
c1coc(CCNc2ncnc3ccc(-c4ccc5c(c4)OCO5)cc23)c1 | 3.8% (inactive)
Cc1ccc(NC(=O)c2cc3ccccc3o2)cc1 | 10.5% (active)
CCCC[C@H]1C2CC(OC(=O)NCc3ccccc3)C(C2)[C@H]2CCCCN21 (stereo partly drawn) | 0.87% (inactive)
Cc1cccc(-n2nc3c(c2NC(=O)c2cc4ccccc4o2)CS(=O)(=O)C3)c1 | 1.51% (inactive)
Cc1ccc(NNC(=O)C2CCC2)cc1C | 2.28% (inactive)
Cc1cc(NC(=O)Nc2ccccc2[N+](=O)[O-])no1 | -0.4% (inactive)
Oc1ccc(/C=C/c2c(F)cccc2F)c2cccnc12 | -3.66% (inactive)
O=C(/C=C/c1ccccc1[N+](=O)[O-])OCC(=O)N1CCCC1 | 3.54% (inactive)
CCn1c(SCC(=O)Nc2ccc3c(c2)OCCO3)nnc1C(C)C | -0.69% (inactive)
COCCNC(=S)N(C)[C@H]1C[C@H]2c3[nH]c4ccccc4c3CCN2C[C@H]1[C@H](C)O | 1.74% (inactive)
O=c1[nH]n2c(=O)c3c([nH]c2c1N=Nc1ccccc1)CCC3 | 0.16% (inactive)
COC(=O)[C@]12C[C@H](CC(=O)NCCc3ccccc3OC)C(=O)N(Cc3ccco3)C1=C[C@H](C(C)C)O[C@@H]2C1CC1 | -3.62% (inactive)
Nc1cc(=O)c2[nH]cnc2[nH]1 | -0.07% (inactive)
O=C1CC(c2ccc3c(c2)OCO3)N=C2N(CC3CC3)C/C(=C/c3ccccc3)N12 (stereo not drawn) | -3.84% (inactive)
CCOC(=O)C1(Cc2ccccc2)CCN(Cc2cn(C(C)=O)c3ccccc23)CC1 | 4.1% (inactive)
COc1ccc(/C(O)=C2/C(=O)C(=O)N(c3nc(C)c(C)s3)C2c2ccco2)cc1 (stereo not drawn) | 1.96% (inactive)
O=C(CSc1nnc(COc2ccccc2)n1Cc1ccco1)c1ccc2ccccc2c1 | -2.67% (inactive)
NC(=S)N/N=C/c1coc2cc(Cl)ccc2c1=O | 5.81% (active)
Cc1ccc(NC(=O)c2csc3c2CCCC3)cc1 | 11.3% (active)
O=C(O)CSc1nccc2ccccc12 | 0.9% (inactive)
O=C(Nc1cccc(C(=O)O)c1)/C(=C\c1ccccc1)NC(=O)c1ccc(Br)o1 | -0.49% (inactive)
CC(=O)Nc1cccc(C(=O)OCC(=O)NCc2cc(C)c(O)c(C)c2)c1 | 1.87% (inactive)

Structure (SMILES) | activation
Fc1ccc2nc(COCc3nc4ccc(F)cc4[nH]3)[nH]c2c1 | -1.16% (inactive)
O=C(c1ccc2c(c1)N(Cc1ccc(F)cc1)C(=O)c1ccccc1S2(=O)=O)N1CCN(c2ccccn2)CC1 | -2.49% (inactive)
Cc1cc(CN(C)C(=O)c2cc(COc3ccc(C)c(C)c3)on2)n[nH]1 | -1.73% (inactive)
C/C(=N\Nc1nc2ccccc2[nH]1)c1cccs1 | 5.49% (inactive)
Cc1cccc(NC(=O)c2cc3c(C)nn(-c4ccccc4)c3s2)c1 | -3.69% (inactive)
CCCCC(=O)N[C@@H]1CC[C@@]23CCCN2C(=O)CCC[C@H]3[C@H]1C | 0.2% (inactive)
COc1ccc(-c2noc(CCC(=O)N3CCN(c4cccc(C)c4)CC3)n2)cc1 | -0.53% (inactive)
O=C(NC1CCC1)c1ccc(C#CC2CC2)cn1 | 1.58% (inactive)
COCCCNc1nc2ccccc2nc1NS(=O)(=O)c1ccc(F)cc1 | 4.77% (inactive)
CN(CC(=O)Nc1ccc(Cl)cc1)C(=O)c1ccc(COc2ccccc2)cc1 | -1.47% (inactive)
COc1ccc(/C=N/Nc2ncnc3sc4c(c23)CCCC4)cc1O | 2.31% (inactive)
C[C@@H]1COc2cccc(N3CCCC3)c2S(=O)(=O)N1C | -0.39% (inactive)
O=C(NC1=CC(=O)c2ccccc2C1=O)c1ccccc1 | -0.21% (inactive)
COc1ccc(C2=NN(C(=O)c3ccccc3C(=O)O)C(c3ccccc3O)C2)cc1 (stereo not drawn) | 12.9% (active)
CCNc1nc(-c2cc3ccccc3o2)cs1 | 6.62% (active)
Cc1ccc(S(=O)(=O)Nc2nc3ccccc3nc2N2CCc3ccccc3C2)cc1 | 6.92% (active)
Cn1c(=NC(=O)c2ccco2)sc2cccc(F)c21 | 10.7% (active)
N#Cc1ccsc1NC(=O)CN1CCCCC1 | -2.18% (inactive)
COc1ccc(N2CCN(CCNS(=O)(=O)c3ccc(Cl)s3)CC2)cc1 | 0.26% (inactive)
COc1cc(/C=C(\C#N)C(=O)Nc2ccc3ccccc3c2)c([N+](=O)[O-])cc1OC | 5.84% (active)
Cc1c(C)n2c(SCC(=O)NC3CCCC3)nnc2[nH]c1=O | -0.71% (inactive)
CCc1ccccc1NC(=O)CSc1nnc(-c2cccs2)o1 | 2.25% (inactive)

Structure (SMILES) | activation
O=C1CCC(=O)N(O)CCCCCNC(=O)CCC(=O)N(O)CCCCCNC(=O)CCC(=O)N(O)CCCCCN1 | 0.23% (inactive)
CCCCOCC1CN(CCCC)S(=O)(=O)c2c(Oc3ccc(F)cc3)cccc2O1 (stereo not drawn) | -1.09% (inactive)
O=C(Nc1ccc(F)cc1)c1cc2c(s1)CCCC2 | 3.72% (inactive)
CCOC(=O)C1CCN(C(=O)C(C)(C)NC(=O)Nc2ccccc2Cl)CC1 | -0.1% (inactive)
c1ccc2sc(NN=C3CCCC3)nc2c1 | 9.02% (active)
CC(=O)c1ccc(N=C2SCCCN2C(=O)C2CCCCC2)cc1 | 1.46% (inactive)
CNc1ccc([N+](=O)[O-])cc1C(=O)O | -0.16% (inactive)
COc1ccccc1OCC(=O)OCc1cc(-c2ccco2)on1 | -2.08% (inactive)
O=C(CN1C(=O)NC2(CCc3ccccc32)C1=O)NC1CCCCC1 (stereo not drawn) | 2.74% (inactive)
O=C(NC(Cc1c[nH]c2ccccc12)C(=O)O)/C(=C/c1ccco1)NC(=O)c1ccccc1 (stereo not drawn) | 6.62% (active)
O=C(NCCC1=CCCCC1)C1CCN(S(=O)(=O)c2ccc(Cl)s2)CC1 | -1.29% (inactive)
N#Cc1c(NC(=O)c2ccc(N3CCOCC3)c([N+](=O)[O-])c2)sc2c1CCCC2 | -0.5% (inactive)
O=S(=O)(c1ccc(Br)cc1)c1nc(-c2ccccc2)oc1N1CCOCC1 | 1.01% (inactive)
Cc1cccc(C)c1NC(=O)C(c1cccc2ccccc12)n1c(=O)c(-c2ccco2)nc2ccccc21 (stereo not drawn) | 2.42% (inactive)
C=CCN=C1NC(c2ccccc2)C(C(=O)OC)=C(C)N1Cc1ccc(C(F)(F)F)cc1 (stereo not drawn) | 0.87% (inactive)
CC(C)CC(=O)N/C(N)=N/c1nc2ccccc2s1 | 8.5% (active)
c1cnc(N2CCN(c3ccc4ccccc4n3)CC2)nc1 | 9.72% (active)
O=C(O)c1[nH]c2ccccc2c1C(c1cccc(O)c1)c1c(C(=O)O)[nH]c2ccccc12 | 6.89% (active)
COc1ccccc1-c1nnc(NC(=O)c2ccc3ncsc3c2)o1 | 10.5% (active)
CN1CCN(CCNC(=O)Nc2ccccc2[N+](=O)[O-])CC1 | -0.05% (inactive)
CCOC(=O)N1CCN(C(=O)C[C@@H]2C(=O)N(CCc3ccc(Cl)cc3)C3=CCCC[C@]32C(=O)OCC)CC1 | -4.47% (inactive)
COC(CNC(=O)[C@H](Cc1ccccc1)NC1(C(=O)NC2CCCCC2)CCCCC1)OC | 0.68% (inactive)
